{"source": "ChEMBL document CHEMBL4888484", "about": "“Replenishing the malaria drug discovery pipeline: Screening and hit evaluation of the MMV Hit Generation Library 1 (HGL1) against asexual blood stage Plasmodium falciparum ,using a nano luciferase reporter read-out” (2022)", "note": "Out of some 4,800 compounds screened, about 420 (8.8%) showed an effect of 50% or more. For the sample, strong results were picked, then their nearest neighbours and some compounds at random.", "data": [{"tested_on": "Plasmodium falciparum", "assay": "Confirmatory screen in NF54 nanoGlo assay, in single point, at 2uM, 72h", "type": "functional, Erythrocyte", "conditions": "timepoint 72 hour", "units": {"% Inhibition": "%"}, "values": [{"smiles": "CNc1nc(C)cc(C(=O)Nc2ccc(Cl)cc2NC(C)=O)n1", "% Inhibition": 2}, {"smiles": "Cc1cnc(NC(=O)C(=O)N2CCC[C@H](n3cccn3)C2)s1", "% Inhibition": -4}, {"smiles": "Cc1ccc(CC(=O)N2C[C@H](c3ccccc3)C(c3ccc(Cl)cc3)=N2)cc1", "% Inhibition": 6}, {"smiles": "COCc1nncn1C1CN(C(=O)Cc2cc(OC)cc(OC)c2)C1", "% Inhibition": -16}, {"smiles": "CC[C@H]1C(=O)NCCN1C(=O)c1cc(C)n[nH]1", "% Inhibition": 7}, {"smiles": "COc1ccccc1CNC(=O)c1cnn2c(-c3ccc(Cl)cc3)ccnc12", "% Inhibition": -4}, {"smiles": "O=C(Cc1ccccc1)Nc1c2c(nc3c1CCC3)CCCC2", "% Inhibition": 3}, {"smiles": "Cc1ccc(Cn2ccnc2C(=O)Nc2ccccc2)cc1", "% Inhibition": -15}, {"smiles": "Cc1cc(C)c2ccc3ccccc3c2n1", "% Inhibition": -4}, {"smiles": "COc1cc2c(cc1OC)CN(c1noc(-c3ccccc3)n1)CC2", "% Inhibition": -5}, {"smiles": "Cc1cccc(CN2CCC[C@H](C(=O)c3ccc4c5c(cccc35)CC4)C2)n1", "% Inhibition": 63}, {"smiles": "Cc1c(NC(=O)CCc2ccsc2)nnn1Cc1ccccc1F", "% Inhibition": -10}, {"smiles": "CC(C(=O)Nc1nccs1)N1CCCC(c2ccn[nH]2)C1", "note": "(configuration not stated)", "% Inhibition": 50}, {"smiles": "O=C(Cn1c(Cc2ccc(Cl)cc2)nc2ccccc21)Nc1ccccc1", "% Inhibition": 14}, {"smiles": "O[C@H]1Cc2ccccc2[C@H]1Nc1nc(-c2ccccn2)nc2c1CCNC2", "% Inhibition": 13}, {"smiles": "O=C(CCn1nc(-c2ccc(Br)cc2)ccc1=O)NCc1ccc2c(c1)OCO2", "% Inhibition": -4}, {"smiles": "O=C1CCCC1C(c1ccccc1)N(C1=NS(=O)(=O)c2ccccc21)c1ccccc1", "note": "(configuration not stated)", "% Inhibition": -10}, {"smiles": "CCOC(=O)c1c(C(F)(F)F)[nH]n2c(C(F)F)nnc12", "% Inhibition": -3}, {"smiles": "CC(C)(C)c1nc(Cn2c3c(sc2=O)CCCC3)no1", "% Inhibition": 1}, {"smiles": "Cc1ccccc1CNC(=O)[C@H]1CCCN(c2nc3cccnc3n(Cc3ccccc3)c2=O)C1", "% Inhibition": -6}, {"smiles": "O=S1(=O)CCN(C2CCN(Cc3c(F)cccc3F)CC2)CC1", "% Inhibition": 4}, {"smiles": "CC(C)N(C)CCOC(=O)c1ccccc1Cl", "% Inhibition": -1}, {"smiles": "CCS(=O)(=O)N1CCN(c2nc(Cc3ccc(C)cc3)nc3c2c(C)nn3-c2ccccc2)CC1", "% Inhibition": -3}, {"smiles": "O=C(c1nc(-c2cccs2)cs1)N1CCN(c2ccccc2)CC1", "% Inhibition": -15}, {"smiles": "Oc1ccccc1CCN[C@H]1CCc2ccc(F)cc21", "% Inhibition": 98}, {"smiles": "O=C(O)C1Cc2c([nH]c3ccccc23)C(/C=C/c2ccccc2)N1", "note": "(configuration not stated)", "% Inhibition": -1}, {"smiles": "CN(Cc1cc(C(F)(F)F)ccc1Cl)[C@H]1CCc2nn(C)c(=O)n2CC1", "% Inhibition": -8}, {"smiles": "Cc1ccc(N2CCCC2)c(C(=O)N2CCN(Cc3c(C)nc4cc(C)ccn34)CC2)c1", "% Inhibition": 3}, {"smiles": "COc1ccc(Cl)cc1S(=O)(=O)c1cnc(N2CCOCC2)nc1N", "% Inhibition": -2}, {"smiles": "CCOCCCNC/C=C/c1ccccc1", "% Inhibition": -5}, {"smiles": "CC(C)C(=O)Nc1ccc(-c2cc(-c3ccc(NC(=O)C(C)C)cc3)nc(-c3ccncc3)n2)cc1", "% Inhibition": 56}, {"smiles": "COc1ccc(Oc2c(CN(CC3CC3)C(=O)c3ccccc3)c(-c3ccccc3)nn2C)cc1", "% Inhibition": 2}, {"smiles": "C[C@H](C#N)CNc1ncc(Br)cn1", "% Inhibition": 1}, {"smiles": "Cc1ccc(-c2c[n+](-c3ccc(OC(F)F)cc3)c3n2CCCCC3)cc1", "% Inhibition": 67}, {"smiles": "COc1ccc(CCc2nc(NC(=O)c3[nH]nc4c3CCC4)n[nH]2)cc1", "% Inhibition": -1}, {"smiles": "FC(F)Oc1ccc(-c2c[n+](-c3cccc(C(F)(F)F)c3)c3n2CCCCC3)cc1", "% Inhibition": 44}, {"smiles": "CC[N+](C)(CC)CCOc1cc(C)c2ccccc2n1", "% Inhibition": 53}, {"smiles": "CC(C)(C)OC(=O)NC1CCN(c2ncc(C(=O)NCc3ccc(F)c(Cl)c3)c(N)n2)CC1", "% Inhibition": -17}, {"smiles": "O=C(C[C@H]1CCC(=O)N(Cc2ccccc2)CC1)NC1CCN(Cc2ccccc2)CC1", "% Inhibition": -1}, {"smiles": "CCN1CCN(c2cccc(NC(=O)c3cc(F)cc4c(=O)c5cc(F)ccc5[nH]c34)c2)CC1", "% Inhibition": 97}, {"smiles": "O=C(Nc1ccc(C2(c3ccc(NC(=O)c4ccc(F)cc4)cc3)c3ccccc3C(=O)c3ccccc32)cc1)c1ccc(F)cc1", "% Inhibition": 67}, {"smiles": "CC(C)NC(=O)C(=O)Nc1nccs1", "% Inhibition": -14}, {"smiles": "Cc1ccc(OCCCOc2ccc(CO)nc2)cc1C", "% Inhibition": 3}, {"smiles": "CC(C)[C@@H]1CC[C@H](C)C[C@H]1OC(=O)Cn1cc(-c2ccc(Cl)cc2)[n+]2c1CCC2", "% Inhibition": 84}, {"smiles": "Cc1cc2ncn([C@@H](C)c3nc(-c4cnccn4)cs3)c2cc1C", "% Inhibition": 0}, {"smiles": "CCCOc1ccc(Nc2cc(C)nc3ccc(Cl)cc23)cc1", "% Inhibition": 42}, {"smiles": "Cc1cc(OC[C@@H](O)CNC(C)(C)CC(C)(C)C)cc(C)c1Cl", "% Inhibition": 67}, {"smiles": "Cn1ccc(NC(=O)c2n[nH]c3ccccc23)n1", "% Inhibition": -12}, {"smiles": "CC(=O)Nn1ccc2nc(N3CCOCC3)ncc2c1=O", "% Inhibition": -7}, {"smiles": "Cc1c(C)n(C[C@@H](O)CNC2CCCC2)c2c(Cl)cccc12", "% Inhibition": -1}, {"smiles": "CC(C)N1CCC2(CC1)N=C(c1ccc3c(c1)OCO3)C[C@@H](c1cc(Cl)ccc1O)N2", "% Inhibition": 41}, {"smiles": "COc1ccc(Cl)cc1NC(=O)Cc1c(C)nc2nc(-c3ccccc3C)nn2c1C", "% Inhibition": -2}, {"smiles": "O=C(Nc1sc2c(c1C(=O)O)CCC2)c1ccsc1", "% Inhibition": -3}, {"smiles": "NC(=O)c1ccccc1NC(=O)C1CCN(c2cc(C3CC3)ncn2)CC1", "% Inhibition": 53}, {"smiles": "C#CCCCCC(=O)Nc1ncccc1Cl", "% Inhibition": -2}, {"smiles": "CCN(CC(=O)Nc1ccccc1OC)C(=O)c1ccc(S(=O)(=O)N2CCOCC2)cc1", "% Inhibition": 10}, {"smiles": "Cc1c(-c2nn(-c3ccccc3)c(-c3cnn(C)c3C)c2Cl)cnn1C", "% Inhibition": -4}, {"smiles": "COc1cccc(Cn2nc3ccc(S(=O)(=O)N4CCCC4)cn3c2=O)c1", "% Inhibition": 2}, {"smiles": "Oc1c(-n2cncn2)cnc2ncnn12", "% Inhibition": -7}, {"smiles": "Cc1c(Cl)cccc1NC(=O)[C@H]1CC(=O)N(c2ccc(OCc3ccccc3)cc2)C1", "% Inhibition": -3}, {"smiles": "O=C(Cn1cccc1-c1nc(-c2ccc(F)c(Br)c2)no1)N1CCc2ccccc2C1", "% Inhibition": 1}, {"smiles": "O=C(C[C@H]1CCN(C(=O)Nc2ccccc2)C1)NC1CC1", "% Inhibition": -6}]}]}
